Experimental findings from ChEMBL document CHEMBL2218924, “A broad activity screen in support of a chemogenomic map for kinase signalling research and drug discovery” (Biochem J, 2013) are described below.

The target of assay [1] is T1, Serine/threonine-protein kinase TBK1 (Homo sapiens) (UniProt Q9UHD2).
T1 sequence (whole entry): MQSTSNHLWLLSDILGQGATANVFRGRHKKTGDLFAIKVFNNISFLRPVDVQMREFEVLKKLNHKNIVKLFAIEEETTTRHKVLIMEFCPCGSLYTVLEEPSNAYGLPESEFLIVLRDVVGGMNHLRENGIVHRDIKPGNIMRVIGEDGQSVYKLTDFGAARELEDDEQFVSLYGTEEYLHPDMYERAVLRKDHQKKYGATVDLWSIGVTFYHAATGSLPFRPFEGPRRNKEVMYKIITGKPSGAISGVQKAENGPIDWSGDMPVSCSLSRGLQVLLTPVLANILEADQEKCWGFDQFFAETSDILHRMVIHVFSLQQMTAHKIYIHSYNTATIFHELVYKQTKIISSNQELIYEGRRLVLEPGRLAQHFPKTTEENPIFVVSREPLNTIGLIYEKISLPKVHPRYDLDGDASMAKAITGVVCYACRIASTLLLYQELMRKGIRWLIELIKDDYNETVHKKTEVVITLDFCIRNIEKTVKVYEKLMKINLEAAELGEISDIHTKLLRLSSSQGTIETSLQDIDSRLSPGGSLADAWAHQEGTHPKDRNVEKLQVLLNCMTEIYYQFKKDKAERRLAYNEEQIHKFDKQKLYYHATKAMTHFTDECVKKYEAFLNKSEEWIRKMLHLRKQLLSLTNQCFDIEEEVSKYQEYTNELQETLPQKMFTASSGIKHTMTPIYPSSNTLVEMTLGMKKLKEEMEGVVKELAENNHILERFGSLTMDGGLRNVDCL
The following applies: at 10 µM.

Assay [2] has as its target T2, TGF-beta receptor type-1 (Homo sapiens) (UniProt P36897).
T2 sequence (whole entry): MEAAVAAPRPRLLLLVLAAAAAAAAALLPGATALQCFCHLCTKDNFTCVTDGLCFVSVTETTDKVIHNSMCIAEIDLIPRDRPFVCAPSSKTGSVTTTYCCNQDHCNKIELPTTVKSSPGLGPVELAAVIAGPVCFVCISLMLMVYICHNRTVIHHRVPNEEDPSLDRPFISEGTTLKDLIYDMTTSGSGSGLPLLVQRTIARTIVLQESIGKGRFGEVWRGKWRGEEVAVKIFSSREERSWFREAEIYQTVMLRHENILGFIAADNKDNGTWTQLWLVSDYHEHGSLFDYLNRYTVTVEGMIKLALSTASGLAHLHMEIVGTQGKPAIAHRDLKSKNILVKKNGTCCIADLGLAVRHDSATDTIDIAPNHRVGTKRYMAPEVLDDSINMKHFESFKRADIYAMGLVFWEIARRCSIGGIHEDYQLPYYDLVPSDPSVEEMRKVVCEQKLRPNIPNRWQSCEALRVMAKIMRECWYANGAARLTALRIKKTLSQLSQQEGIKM
The settings on record: at 1 µM.

The target of assay [3] is T2, TGF-beta receptor type-1 (Homo sapiens). The following applies: at 10 µM.
Assay [4] has as its target Insulin-like growth factor 1 receptor (Homo sapiens) (UniProt P08069). The settings on record: at 1 µM.
Assay [5] has the same target. The following applies: at 10 µM.
Assay [6] has as its target T3, Inhibitor of nuclear factor kappa-B kinase subunit alpha (Homo sapiens) (UniProt O15111).
T3 sequence (whole entry): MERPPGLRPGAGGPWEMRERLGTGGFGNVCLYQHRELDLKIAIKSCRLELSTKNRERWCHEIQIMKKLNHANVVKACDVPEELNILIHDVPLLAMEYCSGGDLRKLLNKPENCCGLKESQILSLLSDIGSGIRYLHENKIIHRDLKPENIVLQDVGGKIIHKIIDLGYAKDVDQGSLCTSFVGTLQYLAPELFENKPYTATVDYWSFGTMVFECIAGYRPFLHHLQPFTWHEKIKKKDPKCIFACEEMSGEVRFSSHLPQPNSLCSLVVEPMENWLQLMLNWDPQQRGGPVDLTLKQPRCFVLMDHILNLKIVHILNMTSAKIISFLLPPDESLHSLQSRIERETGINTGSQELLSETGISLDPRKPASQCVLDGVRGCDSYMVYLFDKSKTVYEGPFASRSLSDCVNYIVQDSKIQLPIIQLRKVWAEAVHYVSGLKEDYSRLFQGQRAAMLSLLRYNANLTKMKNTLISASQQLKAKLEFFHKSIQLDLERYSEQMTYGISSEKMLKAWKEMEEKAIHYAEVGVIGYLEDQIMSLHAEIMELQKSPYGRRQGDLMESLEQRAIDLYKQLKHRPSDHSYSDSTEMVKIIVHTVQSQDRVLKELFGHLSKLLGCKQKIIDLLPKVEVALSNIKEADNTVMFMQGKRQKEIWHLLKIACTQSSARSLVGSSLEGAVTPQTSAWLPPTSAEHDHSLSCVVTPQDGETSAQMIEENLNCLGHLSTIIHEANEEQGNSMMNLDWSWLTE
The following applies: at 1 µM.

In assay [7] the target is T3, Inhibitor of nuclear factor kappa-B kinase subunit alpha (Homo sapiens). The following applies: at 10 µM.
Assay [8] concerns the target T4, Inhibitor of nuclear factor kappa-B kinase subunit beta (Homo sapiens) (UniProt O14920).
T4 sequence (whole entry): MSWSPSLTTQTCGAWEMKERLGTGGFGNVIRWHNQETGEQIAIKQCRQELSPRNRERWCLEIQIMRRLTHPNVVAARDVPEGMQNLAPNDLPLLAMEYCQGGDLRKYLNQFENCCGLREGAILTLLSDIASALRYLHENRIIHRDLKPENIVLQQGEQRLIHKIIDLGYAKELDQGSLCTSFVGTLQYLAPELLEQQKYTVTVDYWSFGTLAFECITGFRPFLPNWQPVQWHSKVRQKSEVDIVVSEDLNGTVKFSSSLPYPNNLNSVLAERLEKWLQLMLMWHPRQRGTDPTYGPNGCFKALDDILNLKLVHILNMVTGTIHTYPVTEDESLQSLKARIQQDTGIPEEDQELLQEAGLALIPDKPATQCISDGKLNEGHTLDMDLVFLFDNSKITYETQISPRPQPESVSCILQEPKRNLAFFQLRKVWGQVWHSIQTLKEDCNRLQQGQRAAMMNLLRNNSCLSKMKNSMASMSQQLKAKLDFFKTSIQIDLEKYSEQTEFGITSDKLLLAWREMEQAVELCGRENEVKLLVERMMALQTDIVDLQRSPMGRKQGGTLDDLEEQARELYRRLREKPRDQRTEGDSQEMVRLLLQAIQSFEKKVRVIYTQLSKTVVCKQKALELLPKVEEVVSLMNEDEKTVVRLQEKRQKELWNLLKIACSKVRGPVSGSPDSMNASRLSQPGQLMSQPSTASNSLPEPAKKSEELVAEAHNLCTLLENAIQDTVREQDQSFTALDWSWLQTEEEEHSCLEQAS
The following applies: at 1 µM.

Assay [9] has as its target T4, Inhibitor of nuclear factor kappa-B kinase subunit beta (Homo sapiens). The following applies: at 10 µM.
The target of assay [10] is Insulin receptor (Homo sapiens) (UniProt P06213). The following applies: at 1 µM.
Insulin receptor (Homo sapiens), sequence (P06213 28-758 limits assumed): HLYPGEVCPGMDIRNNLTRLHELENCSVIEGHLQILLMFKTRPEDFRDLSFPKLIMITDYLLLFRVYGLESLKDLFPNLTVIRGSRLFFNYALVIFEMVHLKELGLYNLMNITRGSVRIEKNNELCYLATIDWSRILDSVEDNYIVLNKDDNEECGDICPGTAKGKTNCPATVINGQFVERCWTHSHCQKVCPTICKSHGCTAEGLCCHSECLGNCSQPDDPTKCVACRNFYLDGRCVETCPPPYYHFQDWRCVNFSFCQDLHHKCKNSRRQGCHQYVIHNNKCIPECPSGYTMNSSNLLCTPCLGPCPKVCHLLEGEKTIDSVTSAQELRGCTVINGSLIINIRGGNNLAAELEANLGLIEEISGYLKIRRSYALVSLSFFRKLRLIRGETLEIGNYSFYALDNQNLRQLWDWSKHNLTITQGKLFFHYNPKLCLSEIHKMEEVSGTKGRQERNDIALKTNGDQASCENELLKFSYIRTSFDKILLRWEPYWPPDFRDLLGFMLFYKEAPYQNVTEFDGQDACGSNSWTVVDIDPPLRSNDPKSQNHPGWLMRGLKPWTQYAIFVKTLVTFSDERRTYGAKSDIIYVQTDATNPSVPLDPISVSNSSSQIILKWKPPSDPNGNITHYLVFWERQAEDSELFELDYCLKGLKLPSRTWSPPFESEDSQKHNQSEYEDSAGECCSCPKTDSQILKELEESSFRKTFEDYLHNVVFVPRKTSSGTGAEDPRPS
Insulin receptor (Homo sapiens), sequence (P06213 763-1382 limits assumed): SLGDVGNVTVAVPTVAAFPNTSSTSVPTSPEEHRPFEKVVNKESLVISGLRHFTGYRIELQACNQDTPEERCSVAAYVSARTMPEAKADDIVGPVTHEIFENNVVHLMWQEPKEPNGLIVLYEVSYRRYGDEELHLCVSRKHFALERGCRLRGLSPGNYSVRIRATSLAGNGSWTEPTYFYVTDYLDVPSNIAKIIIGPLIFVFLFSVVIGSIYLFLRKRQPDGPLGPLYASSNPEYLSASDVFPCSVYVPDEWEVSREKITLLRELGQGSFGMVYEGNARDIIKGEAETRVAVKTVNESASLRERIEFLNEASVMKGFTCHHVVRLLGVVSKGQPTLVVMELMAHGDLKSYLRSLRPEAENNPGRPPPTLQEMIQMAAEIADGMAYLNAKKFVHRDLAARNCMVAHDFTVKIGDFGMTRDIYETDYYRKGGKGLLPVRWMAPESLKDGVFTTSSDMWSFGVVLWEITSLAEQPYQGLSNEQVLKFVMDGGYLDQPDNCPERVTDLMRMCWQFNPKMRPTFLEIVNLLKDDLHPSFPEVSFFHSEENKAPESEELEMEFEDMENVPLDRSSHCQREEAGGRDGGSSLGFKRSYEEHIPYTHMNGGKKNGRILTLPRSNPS

Insulin-like growth factor 1 receptor (Homo sapiens), sequence (P08069 31-736 limits assumed): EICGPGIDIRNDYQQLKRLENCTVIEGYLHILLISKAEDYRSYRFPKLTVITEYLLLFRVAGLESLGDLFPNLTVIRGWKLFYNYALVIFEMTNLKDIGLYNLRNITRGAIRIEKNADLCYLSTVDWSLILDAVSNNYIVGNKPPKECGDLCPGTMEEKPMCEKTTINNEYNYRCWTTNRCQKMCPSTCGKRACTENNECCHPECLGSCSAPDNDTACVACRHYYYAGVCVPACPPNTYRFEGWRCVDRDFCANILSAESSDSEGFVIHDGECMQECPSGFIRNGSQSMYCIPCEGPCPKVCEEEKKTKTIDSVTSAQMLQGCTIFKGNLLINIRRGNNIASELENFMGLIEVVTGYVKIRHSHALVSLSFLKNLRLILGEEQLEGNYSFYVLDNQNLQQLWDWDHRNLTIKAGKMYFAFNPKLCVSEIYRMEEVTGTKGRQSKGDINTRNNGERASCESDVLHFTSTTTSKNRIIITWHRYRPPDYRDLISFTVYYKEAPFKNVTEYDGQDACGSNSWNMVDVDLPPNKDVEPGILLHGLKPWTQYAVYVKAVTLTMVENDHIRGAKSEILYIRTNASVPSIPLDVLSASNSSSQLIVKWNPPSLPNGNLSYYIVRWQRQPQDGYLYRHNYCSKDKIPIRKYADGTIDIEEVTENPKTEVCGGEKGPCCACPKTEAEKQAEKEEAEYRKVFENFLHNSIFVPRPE
Insulin-like growth factor 1 receptor (Homo sapiens), sequence (P08069 741-1367 limits assumed): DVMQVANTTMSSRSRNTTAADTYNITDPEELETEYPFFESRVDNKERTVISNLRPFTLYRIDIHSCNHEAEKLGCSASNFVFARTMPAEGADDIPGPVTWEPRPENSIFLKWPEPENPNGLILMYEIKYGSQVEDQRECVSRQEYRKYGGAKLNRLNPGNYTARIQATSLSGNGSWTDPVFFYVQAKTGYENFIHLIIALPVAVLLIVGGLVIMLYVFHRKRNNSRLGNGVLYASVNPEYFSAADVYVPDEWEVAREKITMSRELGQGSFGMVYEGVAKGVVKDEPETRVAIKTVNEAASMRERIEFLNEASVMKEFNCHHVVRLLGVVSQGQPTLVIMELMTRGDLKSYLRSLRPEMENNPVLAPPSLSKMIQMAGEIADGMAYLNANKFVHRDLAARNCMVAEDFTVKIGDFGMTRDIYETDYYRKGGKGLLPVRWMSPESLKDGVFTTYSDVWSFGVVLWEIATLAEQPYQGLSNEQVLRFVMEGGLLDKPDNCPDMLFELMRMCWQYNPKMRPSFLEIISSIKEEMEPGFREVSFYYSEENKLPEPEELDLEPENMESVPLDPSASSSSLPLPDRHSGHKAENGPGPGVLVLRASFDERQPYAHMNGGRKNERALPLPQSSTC

For the compound `COc1ccc(S(=O)(=O)N(CCO)c2ccccc2CN(C)C/C=C/c2ccc(Cl)cc2)cc1`, the residual activity is 56% in assay [1]; 97% in assay [2]; 92% in assay [3]; 94% in assay [4]; 93% in [5]; 117% in assay [6]. Also, the residual activity in assay [7] amounted to 108%; in [8], 115%; in [9] it was 110%; in assay [10], 91%.

Usually residual activity stands for the signal under treatment as a percentage of the control signal.
